The panel holds about 83,000 compounds, 20% with a hit somewhere; the sample as a whole holds those more often.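 Activity criterion: percent growth below 10, measured after cells in 96-well plates were exposed to a single compound concentration for 48 hours.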 Values without a mark were called inactive. Calls of active or inactive are those of the source.
How the values were obtained:
Assay in all cases: NCI-60 one-dose screen, 48 h (100 = growth as untreated, 0 = no growth, -100 = all killed)
Details in all cases: 10 µM unless noted
DU-145 prostate = system: DU-145 prostate
K-562 leukemia = system: K-562 leukemia
MALME-3M melanoma = system: MALME-3M melanoma
MDA-MB-231 breast = system: MDA-MB-231 breast
RXF 393 renal = system: RXF 393 renal
SF-268 CNS = system: SF-268 CNS
SF-295 CNS = system: SF-295 CNS
SF-539 CNS = system: SF-539 CNS
UACC-257 melanoma = system: UACC-257 melanoma
M14 melanoma = system: M14 melanoma
HCT-15 colon = system: HCT-15 colon
HT29 colon = system: HT29 colon
SNB-75 CNS = system: SNB-75 CNS
SNB-19 CNS = system: SNB-19 CNS
U251 CNS = system: U251 CNS
PC-3 prostate = system: PC-3 prostate
SK-MEL-5 melanoma = system: SK-MEL-5 melanoma
UACC-62 melanoma = system: UACC-62 melanoma
LOX IMVI melanoma = system: LOX IMVI melanoma
SK-MEL-28 melanoma = system: SK-MEL-28 melanoma

SMILES | growth (DU-145 prostate) | growth (K-562 leukemia) | growth (MALME-3M melanoma) | growth (MDA-MB-231 breast) | growth (RXF 393 renal) | growth (SF-268 CNS) | growth (SF-295 CNS) | growth (SF-539 CNS) | growth (UACC-257 melanoma) | growth (M14 melanoma) | growth (HCT-15 colon) | growth (HT29 colon) | growth (SNB-75 CNS) | growth (SNB-19 CNS) | growth (U251 CNS) | growth (PC-3 prostate) | growth (SK-MEL-5 melanoma) | growth (UACC-62 melanoma) | growth (LOX IMVI melanoma) | growth (SK-MEL-28 melanoma)
CCOC(=O)C1=C(C)n2nc(CC#N)c(C#N)c2NC1c1ccc(CC)cc1 (stereo not given) | 106% | 106% | 86.8% | 87.5% | 107% | 99.1% | 101% | 110% | 111% | 91.5% | 99.6% | 107% | 88.5% | 106% | 101% | 90.8% | 96.6% | 94.5% | 92.7% | 103%
COc1ccc2[nH]c(-c3ccccc3)c(C=C(C#N)C#N)c2c1 | 35.2% | -11.9% (active) | 55.1% | 57.9% | 22.4% | 49.1% | -35.2% (active) | 14% | 69.8% | 5.54% (active) | 36.3% | 17.2% | -5.72% (active) | 73.2% | 35.2% | 13.2% | 8.94% (active) | 22.1% | 42.6% | 44%
C=C(C)[C@@H]1CC[C@]2(C(N)=O)CC[C@]3(C)[C@H](CC[C@@H]4[C@@]5(C)CCCNC(C)(C)[C@@H]5CC[C@]43C)[C@@H]12 | 92.4% | 7.26% (active) | 75% | 62.4% | 72.4% | 85.8% | 80.9% | 65.4% | 57.6% | 86.8% | 50.2% | 16.4% | 76% | 87.3% | 58.7% | 50.3% | 67.2% | 87.4% | 76.9% | 85.1%
O=C1CCC23OC(c4ccccc4N12)C(O)C(O)C3O (stereo not given) | 107% | 90.4% | 91.6% | 103% | 113% | 96.6% | 110% | 101% | 102% | 100% | 109% | 91.6% | 113% | 101% | 105% | 95.6% | 111% | 98.5% | 100% | 118%
O=C(/C(=C/c1ccc([N+](=O)[O-])cc1)SCc1ccc(F)cc1)c1ccc(Cl)cc1 | 87.5% | 0.694% (active) | 91.9% | 58.7% | 93.4% | 75.6% | 81.6% | 94.6% | 87.4% | 44.7% | 5.41% (active) | 8.59% (active) | 83.3% | 47.4% | 0.994% (active) | 47.4% | 54.2% | 37.5% | 3.68% (active) | 93.1%
COc1ccc(-c2cn(-c3ccc(Cl)cc3)c(=S)[nH]2)cc1OC | 78.5% | 75.9% | 90.2% | 53% | 11% | 96.1% | 68.6% | 85.6% | 65.8% | 4.41% (active) | 63.4% | 44.2% | 111% | 90.6% | 75% | 72.4% | 41.7% | 72.5% | 0.188% (active) | 92.4%
COc1ccc(/C=C(/C(=O)N2CCCC2)c2cc(OC)c(OC)c(OC)c2)cc1 | 17% | 12.5% | 50.1% | 58.5% | 5.92% (active) | 60.1% | 18.3% | 17.1% | 52.4% | 2.21% (active) | 39.6% | 11.6% | 32% | 46.8% | 25.1% | 26.3% | 15% | 44.1% | 54.2% | 73.9%
CC1(c2ccccc2Cl)NC(=O)NC1=O (stereo not given) | 105% | 100% | 101% | 105% | 113% | 103% | 97.1% | 99.5% | 91% | 106% | 99.2% | 97.9% | 88.1% | 97.8% | 96.7% | 91.2% | 101% | 95.5% | 97.5% | 105%
Cc1c(Cl)cccc1NC(=O)c1sc2nc3c(cc2c1N)CN(Cc1ccccc1)CC3 | 30.5% | 10% | 49.5% | 86.3% | 68.8% | 42.3% | 21.8% | 39.3% | 63.6% | 26.8% | 33.6% | 8.14% (active) | 41.9% | 38.4% | 31.9% | 43.1% | 49.1% | 40.2% | 40.4% | 71.1%
COc1cc2c(Nc3ccc(NC(=O)Nc4ccc(Cl)c(C(F)(F)F)c4)c(Cl)c3)ncnc2cc1OCCCN1CCN(C)CC1 | 2.84% (active) | -61% (active) | -50.8% (active) | -60.2% (active) | -40.5% (active) | 20.2% | -67.3% (active) | -77.9% (active) | 54.6% | 0.0561% (active) | 86.7% | 1.14% (active) | 31.3% | -79% (active) | -89.5% (active) | -25.3% (active) | -44.6% (active) | 0.23% (active) | -88.3% (active) | 36.1%
CCOC(=O)c1c(C)nc2c(c1N)/C(=C/c1cccs1)C(=O)N2Cc1ccccc1 | 62% | 34.7% | 85.1% | 55.4% | 40% | 74.7% | 88% | 90.7% | 74% | 73.8% | 19.5% | 57.3% | 72.6% | 68.1% | 49.8% | 51.8% | 83.8% | 67.6% | 36.4% | 90.2%
COc1ccc(C(=O)c2cc(OC)c(OC)c(OC)c2)cc1OC(=O)C(Cl)(Cl)Cl | 7.06% (active) | 7.85% (active) | 74.8% | 28.7% | 29.9% | 34.7% | 8.77% (active) | -7.13% (active) | 56% | -4.45% (active) | 8.84% (active) | 13.4% | 58% | 23.5% | 5.44% (active) | 10.2% | -24.1% (active) | 39.8% | 15.1% | 51.6%
OCCNc1nc(NCCO)nc(Nc2ccc(C3=NN(c4cc(Cl)cc(Cl)c4)C(c4ccc(Cl)cc4)C3)cc2)n1 (stereo not given) | 0.477% (active) | 4.31% (active) | -43.7% (active) | 7.31% (active) | -57.8% (active) | 19.1% | -68.3% (active) | -45.2% (active) | 48.4% | 1.11% (active) | 5.12% (active) | -46% (active) | -6.43% (active) | 15.8% | -47.8% (active) | -12.1% (active) | 24.9% | 13.1% | -53.4% (active) | -55.8% (active)
COc1ccc(-c2cc(-c3nnc(SCC(=O)Nc4ccc(/C(C)=N\O)cc4)o3)c3ccccc3n2)cc1 | 109% | 96.5% | 97.8% | 114% | 106% | 101% | 105% | 111% | 101% | 115% | 100% | 101% | 98.3% | 90.8% | 101% | 100% | 99.2% | 106% | 97.7% | 114%
C=C1C(=O)O[C@H]2[C@H]1CC/C(COC(=O)N1CCC[C@H]1C(=O)Nc1ccc(OC)c(C(N)=O)c1O)=C\CC[C@@]1(C)O[C@@H]21 | 39.4% | 11.2% | 27.3% | 46% | -12.7% (active) | 54.6% | 90.1% | -4.09% (active) | 25.2% | 36.5% | 59.6% | -8.09% (active) | 84% | 60.5% | 51.6% | 74.4% | 63.7% | 34.5% | 43.4% | 49.4%
CC(/C=C/c1ccccc1)=N/NC(=O)c1ccncc1 | 112% | 100% | 89.5% | 105% | 113% | 102% | 109% | 105% | 89.8% | 101% | 100% | 108% | 97.7% | 102% | 98.3% | 92.5% | 100% | 94.1% | 99.5% | 118%

Reference: PubChem BioAssay (NCI)
